Assay outcomes (PubChem BioAssay)
SW480 rereplic = DNA re-replication induction in SW480 cells. SW480 DNA re-replication, Hoechst DNA content imaging, 48 h. 340,000 tested, 1.8% active. Potency, µM (highest dose often 46.1 µM), without a hit: top-dose re-replication activation, hits mostly activators. AID 624297; further: potency means the concentration at half of the fitted maximal effect; % of control where 0% means no effect; nearly all actives have a fitted effect of over 55% in size
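Per well, 250 cells were exposed to pinned compound for 48 hr. Nuclear DNA was visualised with Hoechst (40 min, 37 C) and total object intensity recorded by fluorescence scanning.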
ASM inhibitor = human S-ASM enzyme inhibition; placental ASM, HMU-PC fluorogenic substrate, 60 min; 340,000 tested, 0.006% active; Potency, µM (highest dose often 57.5 µM), inactives show at the top dose activity change, negative = inhibition, actives largely listed as inhibitors; further: potency means the concentration at half of the fitted maximal effect
Target sequence (P17405 47-631 limits assumed): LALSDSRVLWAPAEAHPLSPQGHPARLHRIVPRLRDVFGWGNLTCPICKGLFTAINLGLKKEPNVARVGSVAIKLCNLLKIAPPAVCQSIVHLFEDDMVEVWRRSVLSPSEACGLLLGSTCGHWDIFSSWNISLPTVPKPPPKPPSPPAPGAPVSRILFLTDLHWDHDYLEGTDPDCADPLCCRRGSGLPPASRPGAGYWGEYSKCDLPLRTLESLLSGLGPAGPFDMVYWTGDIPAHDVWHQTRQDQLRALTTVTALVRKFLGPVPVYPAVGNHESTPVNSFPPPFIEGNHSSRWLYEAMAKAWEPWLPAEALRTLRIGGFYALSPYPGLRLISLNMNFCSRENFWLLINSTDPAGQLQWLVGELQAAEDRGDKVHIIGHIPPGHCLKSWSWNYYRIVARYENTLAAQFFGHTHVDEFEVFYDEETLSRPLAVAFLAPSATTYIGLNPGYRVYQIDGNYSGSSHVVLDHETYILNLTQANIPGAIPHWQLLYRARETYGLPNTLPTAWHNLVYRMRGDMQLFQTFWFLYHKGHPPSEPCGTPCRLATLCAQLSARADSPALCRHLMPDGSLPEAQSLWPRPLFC
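Human placenta-derived ASM enzyme was preincubated with compound for 10 minutes at room temperature, then given fluorogenic substrate HMU-PC0 (9 uM final) for 60 minutes at 37 °C; a pH 10 stop preceded fluorescence reading at Ex 386/Em 447 nm.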
Giardia killer = kills Giardia lamblia; Giardia lamblia trophozoite viability; AID 540267; 340,000 tested, 0.15% active; activity change, % at 7.66 µM, hits read low; in the data active means activity change below about -80%; inconclusive means between about -30% and that limit;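 further: parasites exposed to compound for two days anaerobically before the ATP read; on the % scale 0 is the no-effect control and ±100 the full control effect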
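Giardia lamblia trophozoites (100 cells/well) were incubated with compounds for 48 h at 37 deg C under anaerobic conditions. Viability was read as ATP content by one-step luminescence after 15-30 min at room temperature.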
KB-V1 cytotox = kills drug-selected multidrug resistant KB-V1 cells. 400,000 tested, 3.4% active. KB-V1 MDR cells viability, CellTiter-Glo, 72 h. Potency, µM (doses to about 46.1 µM), usual class: cytotoxic; further: potency means the concentration at half of the fitted maximal effect; on the % scale 0 is the no-effect control and ±100 the full control effect; nearly all actives have a fitted effect of over 60% in size
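Cells of the MDR subline KB-V1 are plated, dosed with compound at multiple concentrations, and incubated 72 h at 37 degrees C; CellTiter-Glo is then added and luminescence read after 10 min.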
KB-3-1 cytotox = KB-3-1 parental cell cytotoxicity; KB-3-1 viability, CellTiter-Glo ATP luminescence, 72 h; Potency, µM (top dose mostly 46.1 µM), actives largely listed as cytotoxic; 400,000 tested, 1.4% active; AID 1347075; further: potency means the concentration at half of the fitted maximal effect; on the % scale 0 is the no-effect control and ±100 the full control effect; nearly all actives have a fitted effect of over 60% in size
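Parental KB-3-1 adenocarcinoma cells in phenol-red-free DMEM with 10% FBS were pin-treated with compounds at several concentrations, incubated 72 h at 37 °C, and viability read by CellTiter-Glo luminescence; concentration-effect curves were fitted after normalization.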
MCF10A rerep = DNA re-replication induction in MCF 10a cells | 350,000 tested, 2.9% active | MCF 10A DNA re-replication, Hoechst nuclear intensity, 48 h | Potency, µM (doses to about 46.1 µM), for inactives: top-dose activity, positive = re-replication, most hits filed as activators; further: potency means the concentration at half of the fitted maximal effect; % of control where 0% means no effect; nearly all actives have a fitted effect of over 50% in size
Active calls of the source: *; ! = not active in a repeat. In the library only some 6.9% were active in any assay of this set; here they are far more common. Unless noted, the call rests on the fitted dose curve; in most records, active means well fitted curve in the direction sought with a large enough effect; inconclusive means small, poorly fitted or top-dose-only effect, or another doubt; inactive means no such curve, though single readings can be large; an effect the other way counts as inactive or inconclusive.

Screening CN1CCN(C(=O)C2=C[C@@H](c3coc4ccccc4c3=O)C[C@@H](OCc3ccc(CO)cc3)O2)CC1 returned SW480 rereplic -12.4%, ASM inhibitor 3.3%, Giardia killer -6.2, KB-V1 cytotox inactive, KB-3-1 cytotox inactive and MCF10A rerep -11.3%.
`O=C(NCc1ccc2c(c1)OCO2)c1nc(S(=O)(=O)Cc2ccccc2)ncc1Cl` gave SW480 rereplic inconclusive, ASM inhibitor -1.0%, Giardia killer 2.1, KB-V1 cytotox inconclusive, KB-3-1 cytotox 20.6µM* and MCF10A rerep inconclusive.
Screening Cc1cc(C)c(S(=O)(=O)Nc2ccc3oc4c(c3c2)C(=O)CC(C)(C)C4)cc1C returned KB-V1 cytotox inactive and KB-3-1 cytotox inactive.
`CC(C)C[C@@H](CO)N(Cc1ccccc1)S(=O)(=O)N(Cc1ccccc1)[C@@H](CO)CC(C)C` gave SW480 rereplic 0.0%, ASM inhibitor -7.6%, Giardia killer 19.9, KB-V1 cytotox inconclusive, KB-3-1 cytotox 23.1µM*! and MCF10A rerep inconclusive.
Cc1ccc(OCCC(=O)N2CCN(c3ccc(O)cc3)CC2)cc1 was read as SW480 rereplic 7.31µM*, ASM inhibitor -0.4%, Giardia killer 9.1, KB-V1 cytotox inactive, KB-3-1 cytotox inconclusive and MCF10A rerep inconclusive.
CCOc1cc(/C=C\[N+](=O)[O-])ccc1OCC(=O)Nc1ccccc1C was read as SW480 rereplic inconclusive, ASM inhibitor -2.2%, Giardia killer -6.6, KB-V1 cytotox inactive, KB-3-1 cytotox inactive and MCF10A rerep 2.91µM*.
Cc1nn(C)c(C(=O)N2CCc3ccccc32)c1Br was read as SW480 rereplic 0.3%, ASM inhibitor 1.9%, Giardia killer 16.2, KB-V1 cytotox inconclusive, KB-3-1 cytotox inactive and MCF10A rerep inconclusive.
O=C(N/C(=C\c1cccc(Br)c1)C(=O)N1CCOCC1)c1ccco1 was read as SW480 rereplic 0.4%, ASM inhibitor 6.7%, Giardia killer -20.7, KB-V1 cytotox inactive, KB-3-1 cytotox inactive and MCF10A rerep -10.3%.
CCc1cccc2c1Sc1ccccc1CC2N1CCNCC1 (centres undefined) was read as SW480 rereplic 86.4%, ASM inhibitor -1.3%, Giardia killer 8.2, KB-V1 cytotox 13µM*, KB-3-1 cytotox inconclusive and MCF10A rerep inconclusive.
For Cc1ccc2nc(-c3ccc(Cl)c(NC(=O)c4cccc([N+](=O)[O-])c4C)c3)oc2c1 the results were KB-V1 cytotox inactive and KB-3-1 cytotox inactive.
For CC1(C)CSC(C)(C)C(=O)N1 the results were SW480 rereplic 0.0%, ASM inhibitor 4.1%, Giardia killer -8.9, KB-V1 cytotox inconclusive, KB-3-1 cytotox inactive and MCF10A rerep -1.5%.
Cc1ccccc1-c1noc(CSc2nc3ccccc3[nH]2)n1 was read as KB-V1 cytotox inactive and KB-3-1 cytotox inactive.
Screening CC1CCc2sc3ncn4nc(C(=O)NCc5ccco5)nc4c3c2C1 (centres undefined) returned SW480 rereplic -5.0%, ASM inhibitor 4.8%, Giardia killer -4.3, KB-V1 cytotox 6.51µM*, KB-3-1 cytotox inactive and MCF10A rerep 1.8%.
For C=CCN(CC=C)C(=S)NC(=O)c1ccc(-c2ccccc2)cc1 the results were SW480 rereplic 4.1%, ASM inhibitor -12.1%, Giardia killer -19.8, KB-V1 cytotox 5.8µM*, KB-3-1 cytotox inconclusive and MCF10A rerep inconclusive.
For C=CCn1c(CNC(=O)c2cccs2)nnc1SCC(=O)c1ccc(Br)cc1 the results were SW480 rereplic -7.2%, ASM inhibitor -3.0%, Giardia killer 4.4, KB-V1 cytotox 14.6µM*, KB-3-1 cytotox inactive and MCF10A rerep 1.6%.
Screening N=c1c(C(=O)NCCc2ccccc2)cc2c(=O)n3ccccc3nc2n1Cc1ccco1 returned SW480 rereplic 18.4µM*, ASM inhibitor 485.1%, Giardia killer -19.2, KB-V1 cytotox inconclusive, KB-3-1 cytotox inactive and MCF10A rerep 9.2µM*.
COc1cc(C(=O)Nc2nc(-c3ccc(F)cc3)cs2)ccc1OCC(=O)N1CCOCC1 was read as SW480 rereplic 0.5%, ASM inhibitor inconclusive, Giardia killer 5.3, KB-V1 cytotox inactive, KB-3-1 cytotox inactive and MCF10A rerep 23.1µM*.
For O=C(NCc1ccco1)C12CC3CC(C1)CC(C(=O)NCc1ccco1)(C3)C2 the results were SW480 rereplic -2.7%, ASM inhibitor 5.4%, Giardia killer 2.3, KB-V1 cytotox 20.6µM*, KB-3-1 cytotox inactive and MCF10A rerep -2.1%.
Screening Cc1ccc2nc(SCC3CCCCO3)[nH]c2c1 (centres undefined) returned SW480 rereplic -15.8%, ASM inhibitor 1.5%, Giardia killer -14.8, KB-V1 cytotox inactive, KB-3-1 cytotox inactive and MCF10A rerep 5.5%.
For O=S(NCc1ccco1)C12CC3CC(CC(C3)C1)C2 (centres undefined) the results were SW480 rereplic -2.3%, ASM inhibitor -0.4%, Giardia killer 8.0, KB-V1 cytotox inactive, KB-3-1 cytotox inactive and MCF10A rerep 20.6µM*.
O=c1[nH]c(=O)n([C@H]2C[C@@H](O)[C@@H](CO)O2)cc1F was read as KB-V1 cytotox inactive and KB-3-1 cytotox inconclusive.
For COc1ccc(C)cc1NC(=O)CSc1nc(=O)n(Cc2cccnc2)c2c1CCC2 the results were KB-V1 cytotox inactive and KB-3-1 cytotox inactive.
CC(C)CN(CC(C)C)S(=O)(=O)c1ccc(C(=O)Nc2sc3c(c2C(N)=O)CC(C)(C)NC3(C)C)cc1 was read as KB-V1 cytotox inactive and KB-3-1 cytotox inactive.
Screening COc1ccc(/C=C/C(=O)NCC(=O)N=Nc2c(O)[nH]c3ccc([N+](=O)[O-])cc23)cc1 returned SW480 rereplic inconclusive, ASM inhibitor -6.9%, Giardia killer 10.9, KB-V1 cytotox inactive, KB-3-1 cytotox inactive and MCF10A rerep 15.3%.
`Cc1ccc(NC(=O)C(Cc2c[nH]c3ccccc23)NC(=O)OC(C)(C)C)c(C)c1` (centres undefined) gave KB-V1 cytotox inactive and KB-3-1 cytotox inactive.
`COc1ccc(C2c3c(n(C)c4ccccc34)C(=O)N2CC(=O)Nc2cccc(F)c2)cc1` (centres undefined) gave KB-V1 cytotox inactive and KB-3-1 cytotox inactive.
For Cc1cccc(Nc2nnc(SCC(=O)Nc3ccccc3[N+](=O)[O-])s2)c1 the results were SW480 rereplic 1.5%, ASM inhibitor -14.7%, Giardia killer -24.1, KB-V1 cytotox 20.6µM*, KB-3-1 cytotox inactive and MCF10A rerep 6.7%.
Screening C=CCn1c(=NC(=O)c2ccc(S(=O)(=O)N3CCCc4ccccc43)cc2)sc2cc(S(N)(=O)=O)ccc21 returned SW480 rereplic 3.9%, ASM inhibitor -5.6%, Giardia killer -9.3, KB-V1 cytotox inactive, KB-3-1 cytotox inactive and MCF10A rerep 28.2%.
For COc1ccc(S(=O)(=O)N2CCCc3ccccc32)cc1[N+](=O)[O-] the results were SW480 rereplic 20.6µM*, ASM inhibitor -2.7%, Giardia killer -0.6, KB-V1 cytotox inconclusive, KB-3-1 cytotox 4.11µM* and MCF10A rerep 4.11µM*.
Nc1nc(CCl)nc(Nc2ccccc2)n1 was read as SW480 rereplic 6.51µM*, ASM inhibitor 1.0%, Giardia killer 22.9, KB-V1 cytotox inconclusive, KB-3-1 cytotox inconclusive and MCF10A rerep inconclusive.
